Bioassay records: PubChem, National Center for Advancing Translational Sciences (NCATS)
Tau FP inhib – blocks human tau fibril formation measured by polarization; P10636; K18 P301L tau heparin fibrillization, Alexa594 FP, 6 h; Potency, µM (doses to about 57.7 µM), inactives show top-dose activity, negative = inhibition, most hits filed as inhibitors; 0.39% of 280,000 active; AID 1468; note: nearly all actives have a fitted effect of over 55% in size
Target sequence (P10636 561-689 P618L limits assumed): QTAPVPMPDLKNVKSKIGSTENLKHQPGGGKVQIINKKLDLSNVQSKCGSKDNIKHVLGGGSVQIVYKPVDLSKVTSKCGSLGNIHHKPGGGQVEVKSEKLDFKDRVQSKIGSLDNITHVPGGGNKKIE
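Human tau K18 […] P301L fragment, 15 uM unlabeled plus 0.24 uM Alexa 594-labeled tau (final), with compound and 20 uM heparin in 100 mM sodium acetate pH 7; 6 hr at 37 C, then Alexa 594 FP read.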
Tau fluor counter – counter-screen for tau fibril formation inhibitors; tau K18 P301L Alexa594 fluorescence, heparin fibrillization; Potency, µM (titrated, usually from 57.7 µM), for the others: at the highest dose activity change, negative = decrease; 0.93% of 280,000 active; AID 1463; note: nearly all actives have a fitted effect of over 55% in size
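Human tau K18 P301L (15 uM unlabeled, 0.24 uM Alexa 594-labeled) in 100 mM sodium acetate pH 7 with 20 uM heparin, 6 hr at 37 C. ThT 30 uM added, 1 hr ambient; Alexa 594 FP and total fluorescence read at 555/632 nm.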
TR SRC2 fluor cs – counter-screen for TRb-SRC2 inhibitors: fluorescence interference; TRb/SRC2 Texas Red total fluorescence interference; Potency, µM (top dose mostly 106 µM), inactives show at the highest dose fluorescence change, negative = quenching; 0.29% of 280,000 active; active = well fitted curve in either direction with a large enough effect; inconclusive = small, poorly fitted or top-dose-only effect
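Human TRb ligand-binding domain at 0.6 uM with 20 nM Texas Red SRC2 peptide in Tris buffer containing 1 uM T3 and 5% DMSO, incubated with compound 5 h at ambient temperature. Total fluorescence (555/632 nm) calculated as parallel + 2 × perpendicular.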
Tau ThT inhib – blocks human tau fibril formation measured by thioflavin T | P10636 | recombinant tau K18 P301L (four-repeat tau fragment), heparin-induced fibrillization, ThT fluorescence | Potency, µM (top dose mostly 57.4 µM), for the others: top-dose activity, negative = inhibition, usual class: inhibitors | 2.1% of 270,000 active | AID 1460; note: nearly all actives have a fitted effect of over 55% in size
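Tau K18 P301L fragment (15 uM unlabeled plus 0.24 uM Alexa 594-labeled) in 100 mM sodium acetate pH 7 with compound, fibrillization induced by 20 uM heparin for 6 hr at 37 C. Thioflavin T (30 uM) added, fluorescence read after 1 hr (ex 450, em 510 nm).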
TRb-SRC2 inh – inhibitors of human thyroid hormone receptor beta-SRC2 interaction. P10828. TRbeta-SRC2 peptide binding, fluorescence polarization; receptor liganded with 1 µM T3. Potency, µM (doses to about 106 µM), for the others: at the top dose activity change, negative = inhibition, hits mostly inhibitors. 0.065% of 280,000 active. AID 1469;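 note: plate controls were bound peptide for no effect and peptide without receptor for full effect; nearly all actives have a fitted effect of over 50% in size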
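Human TRb LBD (0.6 uM) plus Texas Red-labeled SRC2 peptide (20 nM), 1uM T3, 5% DMSO, 5 hr at ambient temperature. Decreased polarization (555/632 nm) flags inhibition; data normalized to free and bound peptide controls.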
The depositor's hits bear a star; ! = not active in a repeat; [ ] = remark or other dose. Rows were chosen to be rich in hits. Some 3% of all compounds tested hit in one or more screens of this group. Unless noted, calls come from the whole dose curve; as a rule, active = well fitted curve in the direction sought with a large enough effect; inconclusive = small, poorly fitted or top-dose-only effect, or another doubt; inactive = no such curve, though single readings can be large; an effect the other way counts as inactive or inconclusive. Unless noted, % is set by controls: 0 for no effect and ±100 for the full control effect; potency is the fitted concentration of half-maximal effect.

`CCn1c(C)c(/C=N/Nc2nc3ccccc3s2)c2ccccc21` gave Tau FP inhib 1%, Tau fluor counter 7.1µM*[quencher], TR SRC2 fluor cs -1%, Tau ThT inhib 7.1µM* and TRb-SRC2 inh 0%.
`CC(=O)c1cc2c(cc1N/C(=N/S(=O)(=O)c1ccc(F)cc1)c1ccccc1)OCO2` gave Tau FP inhib 1%, Tau fluor counter -7%, TR SRC2 fluor cs -1%, Tau ThT inhib 3% and TRb-SRC2 inh -4%.
CN1CCc2c(sc3c2C(=O)NC(/C=C\c2ccccc2)N3)C1 (stereo not given) was read as Tau FP inhib -15%, Tau fluor counter -18%, TR SRC2 fluor cs 8%, Tau ThT inhib 18µM* and TRb-SRC2 inh 4%.
Cc1cc(C(=O)N/N=C/C=C/c2ccc([N+](=O)[O-])cc2)n[nH]1 was read as Tau FP inhib 0%, Tau fluor counter -18%, TR SRC2 fluor cs 3%, Tau ThT inhib 1.8µM* and TRb-SRC2 inh -1%.
Screening O=C(Cn1c(=O)oc2cc(S(=O)(=O)NC3CCCC3)ccc21)Nc1ccc(F)c(F)c1 returned Tau FP inhib -15%, Tau fluor counter -30%, TR SRC2 fluor cs 3%, Tau ThT inhib 0% and TRb-SRC2 inh 5%.
For Cc1nn2c(NC(C)C)c3c(nc2c1-c1ccccc1)CCC3 the results were Tau FP inhib inconclusive, Tau fluor counter inconclusive, TR SRC2 fluor cs 0%, Tau ThT inhib 28µM* and TRb-SRC2 inh 3%.
`CC(=O)Nc1cccc(-c2csc(Nc3ncccn3)n2)c1` gave Tau FP inhib -1%, Tau fluor counter -20%, TR SRC2 fluor cs -2%, Tau ThT inhib inconclusive and TRb-SRC2 inh -3%.
For Cc1nn2c(NCc3ccccn3)cc(C(C)C)nc2c1-c1ccccc1 the results were Tau FP inhib 15%, Tau fluor counter inconclusive, TR SRC2 fluor cs -1%, Tau ThT inhib inconclusive and TRb-SRC2 inh 3%.
`O=C(CSc1cccc[n+]1[O-])Nc1ccc(C(F)(F)F)cc1[N+](=O)[O-]` gave Tau FP inhib 0%, Tau fluor counter -3%, TR SRC2 fluor cs -3%, Tau ThT inhib -6% and TRb-SRC2 inh 0%.
CCOC(=O)c1c(C)c(-c2ccccc2)n(CC(=O)NCc2cccc(OC)c2)c1C was read as Tau FP inhib 1%, Tau fluor counter 1%, TR SRC2 fluor cs 3%, Tau ThT inhib 4% and TRb-SRC2 inh -4%.
For CN1C(=O)/C(=C/c2ccc(O)c([N+](=O)[O-])c2)NC1=S the results were Tau FP inhib 12%, Tau fluor counter -19%, TR SRC2 fluor cs -6%, Tau ThT inhib 16µM* and TRb-SRC2 inh 0%.
Screening CC(C)=CCC/C(C)=C/CC/C(C)=C/CC/C(C)=C/C(=O)O returned TR SRC2 fluor cs 3% and TRb-SRC2 inh 4%.
For CC(/C=N/N1CCN(c2ccc(C)cc2)CC1)=C\c1ccccc1 the results were Tau FP inhib inconclusive, Tau fluor counter -8%, TR SRC2 fluor cs -12%, Tau ThT inhib inconclusive and TRb-SRC2 inh 0%.
For O=S(=O)(NNc1nccc(C(F)(F)F)n1)c1cccc(Cl)c1Cl the results were Tau FP inhib inconclusive, Tau fluor counter -18%, TR SRC2 fluor cs 0%, Tau ThT inhib 22µM* and TRb-SRC2 inh -6%.
Screening Cc1cccc(OCCSc2nc3ccc(NC(=O)c4cccs4)cc3s2)c1 returned Tau FP inhib 7.1µM*, Tau fluor counter inconclusive, TR SRC2 fluor cs 7%, Tau ThT inhib 7% and TRb-SRC2 inh 1%.
`CC(=O)NNc1nc(-c2ccc(NC(C)=O)cc2)cs1` gave Tau FP inhib -3%, Tau fluor counter -6%, TR SRC2 fluor cs 1%, Tau ThT inhib -1% and TRb-SRC2 inh 2%.
Screening CCOC1=C/C(=C/c2c(N)n3nc(-c4ccccc4)sc3nc2=O)C=CC1=O returned Tau FP inhib -5%, Tau fluor counter inconclusive, TR SRC2 fluor cs -10%, Tau ThT inhib 8.9µM* and TRb-SRC2 inh 1%.
